Screens from PubChem BioAssay.
Most compounds without a hit are left out; they make up all but 8% or so of the library.
SW480 rerep: inducers of DNA re-replication in SW480 colon cancer cells. SW480 DNA re-replication, Hoechst DNA content imaging, 48 h. Potency, µM (top dose mostly 46.1 µM), for inactives: at the top dose re-replication activation, actives largely listed as activators. actives 1.8% (n = 340,000); note: % of control where 0% means no effect; nearly all actives have a fitted effect of over 55% in size
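Image-based read-out: total Hoechst fluorescence of nuclei (405 nm excitation, 500-530 nm emission), with hits raising the fraction of high-intensity nuclei. SW480 colon cells incubated 48 hr with compounds at 37 C.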
HT1080NT lethal: kills 2HG-producing HT-1080-NT fibrosarcoma cells | HT-1080-NT fibrosarcoma viability, CellTiter-Glo ATP luminescence, 48 h | Potency, µM (series often up to 46.1 µM), without a hit: at the top dose activity, negative = less viability, hits mostly cytotoxic | actives 1.6% (n = 360,000);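 note: NT is the 2HG producing partner of a matched IDH1 knockdown line; 0% = DMSO-treated cells and -100% = media-only wells without cells; nearly all actives have a fitted effect of over 55% in size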
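Luminescent CellTiter-Glo readout after 48 hours of compound exposure at 37 degrees C defined viability of HT-1080-NT cells. Activity was normalized to DMSO wells and cell-free media wells; concentration-response curves were fitted and assigned curve classes.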
KB-V1 MDR tox: KB-V1 MDR subline cytotoxicity | KB-V1 MDR cells viability, CellTiter-Glo, 72 h | Potency, µM (series often up to 46.1 µM), actives largely listed as cytotoxic | actives 3.4% (n = 400,000) | AID 1347076; note: % is set by controls: 0 for no effect and ±100 for the full control effect; nearly all actives have a fitted effect of over 60% in size
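KB-V1 MDR subline cells in DMEM (phenol-red free, 10% FBS) exposed to compounds in qHTS concentration series for 72 h at 37 degrees C. Viability read by CellTiter-Glo luminescence; concentration-effect curves fitted after normalization and correction.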
HT1080 IDH1KD tx: toxicity to HT-1080 IDH1 knockdown cells (counter line); Potency, µM (titrated, usually from 46.1 µM), inactives show top-dose activity, negative = toxicity, actives largely listed as cytotoxic; actives 2% (n = 360,000); AID 686971; HT-1080 IDH1 knockdown viability, ATP luminescence, 48 h;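 note: 0% = DMSO wells and -100% = cell-free medium wells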
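Viability of IDH1-knockdown HT-1080 fibrosarcoma cells was assessed by CellTiter-Glo after 48 h at 37 °C with titrated compound; concentration-effect curves were classified by fit quality and response size.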
KB-3-1 cytotox: kills parental KB-3-1 adenocarcinoma cells | KB-3-1 viability, CellTiter-Glo ATP luminescence, 72 h | actives 1.4% (n = 400,000) | Potency, µM (series often up to 46.1 µM), actives largely listed as cytotoxic; note: % is set by controls: 0 for no effect and ±100 for the full control effect; nearly all actives have a fitted effect of over 60% in size
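Parental KB-3-1 adenocarcinoma cells in phenol-red-free DMEM with 10% FBS were pin-treated with compounds at several concentrations, incubated 72 h at 37 °C, and viability read by CellTiter-Glo luminescence; concentration-effect curves were fitted after normalization.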
MCF10A rereplic: induces DNA re-replication in MCF 10a normal breast cells | AID 624296 | actives 2.9% (n = 350,000) | MCF 10A DNA re-replication, Hoechst nuclear intensity, 48 h | Potency, µM (series often up to 46.1 µM), for the others: at the highest dose activity, positive = re-replication, usual class: activators; note: % of control where 0% means no effect; nearly all actives have a fitted effect of over 50% in size
* hit, by the source's call; i = inactive; ? = inconclusive; · = not tested or not shown; [ ] = another dose, or the depositor's remark. Calls come from the whole dose curve; as a rule, active = well fitted curve in the direction sought with a large enough effect; inconclusive = small, poorly fitted or top-dose-only effect, or another doubt; inactive = no such curve, though single readings can be large; an effect the other way counts as inactive or inconclusive. Potency is the fitted concentration of half-maximal effect.

SMILES	SW480 rerep	HT1080NT lethal	KB-V1 MDR tox	HT1080 IDH1KD tx	KB-3-1 cytotox	MCF10A rereplic
Cc1cc(=O)n(C)c(=O)n1CCCCOc1cccc([N+](=O)[O-])c1	-3%	-10%	i	-4%	i	-3%
O=[N+]([O-])c1cc(Cl)c(O)c2ncccc12	10µM*	-26%	i	?	7.3µM*	?
CCN(CC)CCNC(=O)c1ccc2c(c1NCCO)C(=O)c1ccccc1C2=O	?	?	7.3µM*	?	?	-1%
Brc1ccc(-c2nnc3sc(CN4CCCCC4)cn23)cc1	·	·	i	·	i	·
COc1ccc(NC(=O)C(C2CC2)n2c(=O)c(-c3cc4ccccc4[nH]3)nc3ccccc32)cc1 (stereo not drawn)	·	?	i	15µM*	i	·
COc1ccc(C2=NN(c3nc(-c4ccccc4)c(CC(=O)O)s3)C(c3ccco3)C2)cc1 (stereo not drawn)	?	-1%	i	3%	i	21µM*
CC(CC(=O)Nc1ccc2c(c1)c(=O)n(C)n2-c1ccc2ccccc2c1)C(F)(F)F (stereo not drawn)	·	?	5.8µM*	?	5.8µM*	·
COc1cc(/C=N/OCC(=O)NC2CCCCC2C)ccc1OCc1ccc(Cl)cc1 (stereo not drawn)	-2%	-21%	8.2µM*	?	?	16µM*
Cc1ccc(N2CCN(CCc3nc4cc(NC(=O)c5ccco5)ccc4n3C)CC2)cc1	-4%	-8%	4.1µM*	?	i	12%
Cc1oc(-c2cccc(Cl)c2)nc1CN1CCCC(C(=O)NCc2ccc(F)cc2)C1 (stereo not drawn)	·	·	i	·	i	·
Cn1c(Sc2ccc(C(F)(F)F)cc2[N+](=O)[O-])nnc1-c1ccccc1	4%	-25%	21µM*	-11%	i	13%
COc1cc(-c2c(CCO)sc3ccccc23)cc(OC)c1OC	·	?	21µM*	?	?	·
O=C(NC1c2ccccc2-c2ccccc21)N1CCCCC1	9%	0%	16µM*	8%	?	14%
CCc1cc(=O)oc2cc(C)c(CN3CCCC(C)C3)c(O)c12 (stereo not drawn)	0%	5%[9.24 µM]	?	-15%	i	23µM*
CCCCCCSc1ccc(-c2nc3cc(C)ccn3c2NC2CCCCC2)cc1	10%	0%	?	0%	?	18µM*
CCn1cc([N+](=O)[O-])c(C(=O)N2N=C(c3ccc(OC)cc3OC)CC2c2ccccc2O)n1 (stereo not drawn)	?	-8%	?	-4%	i	24%
Cc1ccccc1C(=O)N/C(=C/c1ccc(-c2cccnc2Cl)o1)C(=O)NCCCN1CCN(C)CC1	21%	-24%	i	-13%	i	3%
CSc1ccccc1NC(=O)Nc1ccc(F)c(Cl)c1	-1%	-3%	21µM*	1%	i	?
COc1cccc(-n2nnc3c(=O)n(CC(=O)N4CCC(Cc5ccccc5)CC4)cnc32)c1	-9%	5%	5.2µM*	17%	?	-3%
CCN1C(=O)C(=Cc2cccc(OC)c2Oc2ccc([N+](=O)[O-])cc2[N+](=O)[O-])SC1=S	4.6µM*	2.6µM*	?	3.3µM*	23µM*	?
COC(=O)C[C@H]1c2ccccc2S(=O)(=O)N1c1cccc(OC)c1	0%	15%	i	5%	i	29%
